Measured values published in the supplement of paper PMC10849652.
Targets with a hit are over-represented here; the source holds about 7,900 in all. About 0.6% of all pairs of compound and target were hits. Values without a mark were called inactive.

What was measured:
Test in all cases: log2 fold change, soluble protein after heating vs DMSO (PISA); higher = thermal stabilisation; K562 cells, 10 uM, 30 min; active = over 0.2 and 3.5 SD of the protein, either way, in both replicates (recomputed)
[1] = compound: CC1=C(C=C(C=C1)NC(=O)C2=CC(=CC=C2)C(C)(C)C#N)NC3=CC4=C(C=C3)N=CN(C4=O)C
How it was run: (§1)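 Values are thermal stability changes relative to control samples and are taken from duplicates. They are stated as log2 fold changes. Before quantification by TMTpro 16plex LC-MS/MS with equalised channel sums, K562 cells at 2×10^6 cells/mL were treated with 10 μM compound for 30 min, heated in aliquots for 3 min across 48°C-58°C, pooled, extracted in PBS with 0.5% NP-40 at 4°C, and centrifuged at 21,000xg for 90 min to give the soluble supernatant.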

[2] = compound: CC1=C(C=C(C=C1)NC(=O)C2=CC(=CC=C2)N(C)C)NC(=O)C3=CC=C(C=C3)O
How it was run: as §1

[3] = compound: CC1=CC=C(C=C1)SC2=C3C=C(SC3=CN=C2)C(=O)N
How it was run: as §1

[4] = compound: CC1=NC(=CC=C1)C2=C(N=C(N2)C(C)(C)C)C3=CC4=NC=CN=C4C=C3
How it was run: as §1

Nexturastat A = compound: CCCCN(Cc1ccc(C(=O)NO)cc1)C(=O)Nc1ccccc1 [Nexturastat A]
How it was run: as §1

vemurafenib = compound: CCCS(=O)(=O)Nc1ccc(F)c(C(=O)c2c[nH]c3ncc(-c4ccc(Cl)cc4)cc23)c1F [vemurafenib]
How it was run: as §1

[5] = compound: CCCS(=O)(=O)Nc1ccc(F)c(C(=O)c2c[nH]c3ncc(Cl)cc23)c1F
How it was run: as §1

[6] = compound: CCCc1cc(C)[nH]c(=O)c1CNC(=O)c1cc(-c2ccnc(N3CCN(C)CC3)c2)cc2c1cnn2C(C)C
How it was run: as §1

givinostat = compound: CCN(CC)Cc1ccc2cc(COC(=O)Nc3ccc(C(=O)NO)cc3)ccc2c1 [givinostat]
How it was run: as §1

barasertib = compound: CCN(CCCOc1ccc2c(Nc3cc(CC(=O)Nc4cccc(F)c4)[nH]n3)ncnc2c1)CCOP(=O)(O)O [barasertib]
How it was run: as §1

KRAS isoform 2 (UniProt P01116)
log2 fold change [1]: -0.034
log2 fold change [2]: 0.046
log2 fold change [3]: -0.023
log2 fold change [4]: -0.026
log2 fold change (Nexturastat A): -0.063
log2 fold change (vemurafenib): -0.03
log2 fold change [5]: -0.093
log2 fold change [6]: -0.073
log2 fold change (givinostat): 0.014
log2 fold change (barasertib): 0.003

KIF21A isoform 4 (UniProt Q7Z4S6)
log2 fold change [1]: 0.051
log2 fold change [2]: -0.067
log2 fold change [3]: -0.003
log2 fold change [4]: -0.043
log2 fold change (Nexturastat A): 0.106
log2 fold change (vemurafenib): -0.045
log2 fold change [5]: 0.014
log2 fold change [6]: -0.025
log2 fold change (givinostat): 0.069
log2 fold change (barasertib): 0.104

ILKAP (UniProt Q9H0C8)
log2 fold change [1]: -0.026
log2 fold change [2]: -0.117
log2 fold change [3]: 0.072
log2 fold change [4]: 0.168
log2 fold change (Nexturastat A): 0
log2 fold change (vemurafenib): 0.08
log2 fold change [5]: 0.082
log2 fold change [6]: 0.063
log2 fold change (givinostat): 0.071
log2 fold change (barasertib): 0.07

LARP7 isoform 3 (UniProt Q4G0J3)
log2 fold change [1]: -0.011
log2 fold change [2]: 0.054
log2 fold change [3]: -0.03
log2 fold change [4]: -0.053
log2 fold change (Nexturastat A): 0.016
log2 fold change (vemurafenib): 0.027
log2 fold change [5]: 0.045
log2 fold change [6]: 0.004
log2 fold change (givinostat): -0.03
log2 fold change (barasertib): 0

KDM5D isoform 3 (UniProt Q9BY66)
log2 fold change [1]: -0.132
log2 fold change [2]: -0.144
log2 fold change [3]: 0.036
log2 fold change [4]: 0.039
log2 fold change (Nexturastat A): -0.08
log2 fold change (vemurafenib): 0.003
log2 fold change [5]: 0.128
log2 fold change [6]: -0.004
log2 fold change (givinostat): 0.014
log2 fold change (barasertib): 0.108

KIFBP (UniProt Q96EK5)
Sequence of UniProt Q96EK5 (Q96EK5 whole entry, looked up): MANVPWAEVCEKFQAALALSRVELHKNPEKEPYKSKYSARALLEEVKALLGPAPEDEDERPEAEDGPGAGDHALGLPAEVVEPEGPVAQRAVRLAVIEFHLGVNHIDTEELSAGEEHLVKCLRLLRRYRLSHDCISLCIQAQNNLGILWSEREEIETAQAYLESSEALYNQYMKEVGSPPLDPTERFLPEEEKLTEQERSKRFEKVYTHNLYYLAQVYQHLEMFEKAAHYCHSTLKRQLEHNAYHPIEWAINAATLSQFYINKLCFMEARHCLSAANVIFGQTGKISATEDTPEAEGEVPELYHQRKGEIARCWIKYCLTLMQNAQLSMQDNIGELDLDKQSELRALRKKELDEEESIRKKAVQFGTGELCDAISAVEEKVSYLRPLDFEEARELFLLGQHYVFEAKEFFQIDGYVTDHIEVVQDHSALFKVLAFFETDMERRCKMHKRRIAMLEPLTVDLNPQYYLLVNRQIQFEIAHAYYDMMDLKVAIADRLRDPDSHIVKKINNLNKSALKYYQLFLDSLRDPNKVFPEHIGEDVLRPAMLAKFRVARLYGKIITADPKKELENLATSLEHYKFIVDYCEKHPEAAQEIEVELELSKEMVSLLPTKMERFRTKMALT
log2 fold change [1]: 0.019
log2 fold change [2]: 0.034
log2 fold change [3]: 0.052
log2 fold change [4]: 0.027
log2 fold change (Nexturastat A): -0.107
log2 fold change (vemurafenib): 0.067
log2 fold change [5]: 0.093
log2 fold change [6]: -0.013
log2 fold change (givinostat): -0.004
log2 fold change (barasertib): 0.022

KIAA1324L (UniProt A8MWY0)
log2 fold change [1]: -0.065
log2 fold change [2]: -0.022
log2 fold change [3]: 0.028
log2 fold change [4]: 0.002
log2 fold change (Nexturastat A): 0.045
log2 fold change (vemurafenib): 0.002
log2 fold change [5]: -0.048
log2 fold change [6]: 0.05
log2 fold change (givinostat): 0.032
log2 fold change (barasertib): 0.002

MAGI1 (UniProt Q96QZ7)
log2 fold change [1]: 0.041
log2 fold change [2]: 0.041
log2 fold change [3]: -0.027
log2 fold change [4]: -0.023
log2 fold change (Nexturastat A): 0.074
log2 fold change (vemurafenib): 0.018
log2 fold change [5]: -0.009
log2 fold change [6]: -0.026
log2 fold change (givinostat): -0.013
log2 fold change (barasertib): -0.008

MFSD5 isoform 2 (UniProt Q6N075)
Sequence of UniProt Q6N075 (Q6N075 whole entry, looked up): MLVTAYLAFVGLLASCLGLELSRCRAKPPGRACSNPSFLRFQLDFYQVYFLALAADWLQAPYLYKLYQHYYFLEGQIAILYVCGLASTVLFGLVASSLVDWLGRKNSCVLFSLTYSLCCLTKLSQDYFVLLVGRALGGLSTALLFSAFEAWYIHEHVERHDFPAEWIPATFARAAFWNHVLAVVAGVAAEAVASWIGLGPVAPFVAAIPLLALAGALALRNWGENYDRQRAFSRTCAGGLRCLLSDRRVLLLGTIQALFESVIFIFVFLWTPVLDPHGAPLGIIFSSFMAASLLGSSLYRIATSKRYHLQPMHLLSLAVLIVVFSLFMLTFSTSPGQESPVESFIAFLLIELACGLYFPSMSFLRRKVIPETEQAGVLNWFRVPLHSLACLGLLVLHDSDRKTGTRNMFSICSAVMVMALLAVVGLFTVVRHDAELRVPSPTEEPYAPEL
log2 fold change [1]: 0.038
log2 fold change [2]: 0.015
log2 fold change [3]: -0.078
log2 fold change [4]: 0.064
log2 fold change (Nexturastat A): -0.014
log2 fold change (vemurafenib): 0.023
log2 fold change [5]: -0.118
log2 fold change [6]: -0.039
log2 fold change (givinostat): -0.039
log2 fold change (barasertib): 0.122

LMNA (UniProt P02545)
log2 fold change [1]: -0.023
log2 fold change [2]: 0.095
log2 fold change [3]: -0.026
log2 fold change [4]: -0.002
log2 fold change (Nexturastat A): -0.022
log2 fold change (vemurafenib): 0.088
log2 fold change [5]: 0.014
log2 fold change [6]: -0.027
log2 fold change (givinostat): 0.014
log2 fold change (barasertib): -0.004

MCCC2 (UniProt Q9HCC0)
log2 fold change [1]: 0.048
log2 fold change [2]: -0.028
log2 fold change [3]: 0.026
log2 fold change [4]: 0.04
log2 fold change (Nexturastat A): -0.04
log2 fold change (vemurafenib): 0.011
log2 fold change [5]: 0.013
log2 fold change [6]: -0.028
log2 fold change (givinostat): -0.049
log2 fold change (barasertib): -0.02

KCT2 (UniProt Q8NC54)
log2 fold change [1]: 0.104
log2 fold change [2]: 0.007
log2 fold change [3]: 0.006
log2 fold change [4]: 0.017
log2 fold change (Nexturastat A): -0.102
log2 fold change (vemurafenib): -0.013
log2 fold change [5]: -0.011
log2 fold change [6]: -0.008
log2 fold change (givinostat): -0.108
log2 fold change (barasertib): -0.025

LMF2 (UniProt Q9BU23)
Sequence of UniProt Q9BU23 (Q9BU23 whole entry, looked up): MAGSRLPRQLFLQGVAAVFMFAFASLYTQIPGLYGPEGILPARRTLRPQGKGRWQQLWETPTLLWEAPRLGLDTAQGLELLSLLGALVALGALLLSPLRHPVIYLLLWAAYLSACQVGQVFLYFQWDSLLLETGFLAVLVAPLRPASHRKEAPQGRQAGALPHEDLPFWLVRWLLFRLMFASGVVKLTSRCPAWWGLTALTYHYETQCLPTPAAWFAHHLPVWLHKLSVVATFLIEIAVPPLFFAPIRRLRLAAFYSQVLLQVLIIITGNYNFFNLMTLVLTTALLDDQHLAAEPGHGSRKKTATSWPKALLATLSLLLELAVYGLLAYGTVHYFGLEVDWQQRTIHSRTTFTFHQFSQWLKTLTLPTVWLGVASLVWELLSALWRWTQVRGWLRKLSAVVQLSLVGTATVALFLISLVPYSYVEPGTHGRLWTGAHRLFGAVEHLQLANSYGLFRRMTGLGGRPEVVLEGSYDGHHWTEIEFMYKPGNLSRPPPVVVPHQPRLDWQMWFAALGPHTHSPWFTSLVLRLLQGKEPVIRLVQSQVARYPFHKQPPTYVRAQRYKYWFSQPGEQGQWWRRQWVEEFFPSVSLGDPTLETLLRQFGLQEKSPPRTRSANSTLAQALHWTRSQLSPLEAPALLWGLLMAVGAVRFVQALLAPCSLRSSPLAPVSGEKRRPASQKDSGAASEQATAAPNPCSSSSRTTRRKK
log2 fold change [1]: 0.009
log2 fold change [2]: -0.07
log2 fold change [3]: 0.025
log2 fold change [4]: -0.078
log2 fold change (Nexturastat A): -0.022
log2 fold change (vemurafenib): 0.067
log2 fold change [5]: -0.022
log2 fold change [6]: 0.016
log2 fold change (givinostat): 0.033
log2 fold change (barasertib): -0.002

KCTD10 (UniProt Q9H3F6)
Sequence of UniProt Q9H3F6 (Q9H3F6 whole entry, looked up): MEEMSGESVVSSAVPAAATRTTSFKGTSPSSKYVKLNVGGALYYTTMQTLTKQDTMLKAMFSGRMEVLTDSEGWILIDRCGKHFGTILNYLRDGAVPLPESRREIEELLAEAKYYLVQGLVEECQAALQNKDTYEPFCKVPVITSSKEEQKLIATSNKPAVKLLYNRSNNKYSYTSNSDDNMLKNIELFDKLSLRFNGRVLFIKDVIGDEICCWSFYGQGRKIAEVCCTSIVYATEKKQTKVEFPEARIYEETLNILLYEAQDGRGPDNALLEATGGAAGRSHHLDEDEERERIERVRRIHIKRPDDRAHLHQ
log2 fold change [1]: -0.055
log2 fold change [2]: 0.022
log2 fold change [3]: -0.025
log2 fold change [4]: 0.017
log2 fold change (Nexturastat A): 0.051
log2 fold change (vemurafenib): -0.013
log2 fold change [5]: -0.029
log2 fold change [6]: 0.024
log2 fold change (givinostat): 0.025
log2 fold change (barasertib): 0.021

IRAK4 (UniProt Q9NWZ3)
Sequence of UniProt Q9NWZ3 (Q9NWZ3 whole entry, looked up): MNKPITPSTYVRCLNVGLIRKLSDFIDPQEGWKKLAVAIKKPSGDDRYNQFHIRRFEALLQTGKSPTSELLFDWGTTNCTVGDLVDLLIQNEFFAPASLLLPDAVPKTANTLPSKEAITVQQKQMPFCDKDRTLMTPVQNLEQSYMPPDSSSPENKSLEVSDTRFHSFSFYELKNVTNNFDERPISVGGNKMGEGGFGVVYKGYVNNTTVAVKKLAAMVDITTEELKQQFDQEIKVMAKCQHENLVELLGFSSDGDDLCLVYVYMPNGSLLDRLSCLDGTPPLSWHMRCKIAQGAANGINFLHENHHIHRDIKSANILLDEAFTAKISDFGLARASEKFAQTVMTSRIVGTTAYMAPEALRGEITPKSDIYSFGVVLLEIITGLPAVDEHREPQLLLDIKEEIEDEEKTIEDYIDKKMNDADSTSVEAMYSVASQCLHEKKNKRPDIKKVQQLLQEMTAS
log2 fold change [1]: 0.006
log2 fold change [2]: -0.039
log2 fold change [3]: 0
log2 fold change [4]: 0.03
log2 fold change (Nexturastat A): 0.009
log2 fold change (vemurafenib): 0.041
log2 fold change [5]: 0.068
log2 fold change [6]: -0.003
log2 fold change (givinostat): 0.062
log2 fold change (barasertib): 0.024

MAIP1 (UniProt Q8WWC4)
log2 fold change [1]: -0.022
log2 fold change [2]: -0.005
log2 fold change [3]: 0.083
log2 fold change [4]: 0.088
log2 fold change (Nexturastat A): -0.033
log2 fold change (vemurafenib): 0.034
log2 fold change [5]: 0.057
log2 fold change [6]: -0.034
log2 fold change (givinostat): 0.001
log2 fold change (barasertib): -0.002

INTS7 (UniProt Q9NVH2)
log2 fold change [1]: 0.134
log2 fold change [2]: -0.007
log2 fold change [3]: 0.088
log2 fold change [4]: 0.091
log2 fold change (Nexturastat A): -0.001
log2 fold change (vemurafenib): 0.039
log2 fold change [5]: 0.018
log2 fold change [6]: 0.027
log2 fold change (givinostat): 0.242
log2 fold change (barasertib): 0.022

MGST1 (UniProt P10620)
log2 fold change [1]: 0.062
log2 fold change [2]: 0.044
log2 fold change [3]: -0.017
log2 fold change [4]: 0.017
log2 fold change (Nexturastat A): -0.07
log2 fold change (vemurafenib): 0.067
log2 fold change [5]: -0.007
log2 fold change [6]: -0.093
log2 fold change (givinostat): -0.027
log2 fold change (barasertib): -0.035

MAD2L1 (UniProt Q13257)
log2 fold change [1]: 0.019
log2 fold change [2]: -0.035
log2 fold change [3]: -0.003
log2 fold change [4]: 0.031
log2 fold change (Nexturastat A): -0.103
log2 fold change (vemurafenib): 0.028
log2 fold change [5]: 0.031
log2 fold change [6]: -0.129
log2 fold change (givinostat): 0.02
log2 fold change (barasertib): 0.018

LPGAT1 (UniProt Q92604)
Sequence of UniProt Q92604 (Q92604 whole entry, looked up): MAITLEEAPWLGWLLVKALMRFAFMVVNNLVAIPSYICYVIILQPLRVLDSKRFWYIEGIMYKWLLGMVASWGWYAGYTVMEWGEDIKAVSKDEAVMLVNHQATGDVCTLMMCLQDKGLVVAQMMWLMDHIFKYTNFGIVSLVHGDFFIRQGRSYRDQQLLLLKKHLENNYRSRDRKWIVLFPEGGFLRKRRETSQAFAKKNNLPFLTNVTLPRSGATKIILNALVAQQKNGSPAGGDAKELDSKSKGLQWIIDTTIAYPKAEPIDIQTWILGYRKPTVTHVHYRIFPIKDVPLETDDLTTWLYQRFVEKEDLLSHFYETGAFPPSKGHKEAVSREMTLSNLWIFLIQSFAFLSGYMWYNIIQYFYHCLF
log2 fold change [1]: -0.077
log2 fold change [2]: 0
log2 fold change [3]: 0.034
log2 fold change [4]: 0.077
log2 fold change (Nexturastat A): 0.036
log2 fold change (vemurafenib): 0.018
log2 fold change [5]: 0.086
log2 fold change [6]: -0.033
log2 fold change (givinostat): 0.064
log2 fold change (barasertib): 0.068

LDAH isoform 2 (UniProt Q9H6V9)
Sequence of UniProt Q9H6V9 (Q9H6V9 whole entry, looked up): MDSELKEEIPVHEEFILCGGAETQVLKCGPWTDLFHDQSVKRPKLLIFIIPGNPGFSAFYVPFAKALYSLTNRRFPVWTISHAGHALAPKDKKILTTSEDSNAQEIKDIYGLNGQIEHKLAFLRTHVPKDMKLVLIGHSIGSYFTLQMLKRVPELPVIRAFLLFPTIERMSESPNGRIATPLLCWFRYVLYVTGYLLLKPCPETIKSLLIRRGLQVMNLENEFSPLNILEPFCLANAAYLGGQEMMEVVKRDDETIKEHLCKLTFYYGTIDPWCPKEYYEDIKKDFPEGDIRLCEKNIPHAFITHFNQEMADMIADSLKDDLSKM
log2 fold change [1]: -0.026
log2 fold change [2]: -0.008
log2 fold change [3]: 0
log2 fold change [4]: -0.024
log2 fold change (Nexturastat A): 0.032
log2 fold change (vemurafenib): 0.044
log2 fold change [5]: 0.024
log2 fold change [6]: -0.04
log2 fold change (givinostat): 0.059
log2 fold change (barasertib): 0.031

LMBR1 isoform 3 (UniProt Q8WVP7)
log2 fold change [1]: -0.156
log2 fold change [2]: 0.17
log2 fold change [3]: 0.128
log2 fold change [4]: 0.036
log2 fold change (Nexturastat A): 0.134
log2 fold change (vemurafenib): 0.049
log2 fold change [5]: 0.175
log2 fold change [6]: -0.086
log2 fold change (givinostat): 0
log2 fold change (barasertib): -0.007

INPP5B (UniProt P32019)
Sequence of UniProt P32019 (P32019 whole entry, looked up): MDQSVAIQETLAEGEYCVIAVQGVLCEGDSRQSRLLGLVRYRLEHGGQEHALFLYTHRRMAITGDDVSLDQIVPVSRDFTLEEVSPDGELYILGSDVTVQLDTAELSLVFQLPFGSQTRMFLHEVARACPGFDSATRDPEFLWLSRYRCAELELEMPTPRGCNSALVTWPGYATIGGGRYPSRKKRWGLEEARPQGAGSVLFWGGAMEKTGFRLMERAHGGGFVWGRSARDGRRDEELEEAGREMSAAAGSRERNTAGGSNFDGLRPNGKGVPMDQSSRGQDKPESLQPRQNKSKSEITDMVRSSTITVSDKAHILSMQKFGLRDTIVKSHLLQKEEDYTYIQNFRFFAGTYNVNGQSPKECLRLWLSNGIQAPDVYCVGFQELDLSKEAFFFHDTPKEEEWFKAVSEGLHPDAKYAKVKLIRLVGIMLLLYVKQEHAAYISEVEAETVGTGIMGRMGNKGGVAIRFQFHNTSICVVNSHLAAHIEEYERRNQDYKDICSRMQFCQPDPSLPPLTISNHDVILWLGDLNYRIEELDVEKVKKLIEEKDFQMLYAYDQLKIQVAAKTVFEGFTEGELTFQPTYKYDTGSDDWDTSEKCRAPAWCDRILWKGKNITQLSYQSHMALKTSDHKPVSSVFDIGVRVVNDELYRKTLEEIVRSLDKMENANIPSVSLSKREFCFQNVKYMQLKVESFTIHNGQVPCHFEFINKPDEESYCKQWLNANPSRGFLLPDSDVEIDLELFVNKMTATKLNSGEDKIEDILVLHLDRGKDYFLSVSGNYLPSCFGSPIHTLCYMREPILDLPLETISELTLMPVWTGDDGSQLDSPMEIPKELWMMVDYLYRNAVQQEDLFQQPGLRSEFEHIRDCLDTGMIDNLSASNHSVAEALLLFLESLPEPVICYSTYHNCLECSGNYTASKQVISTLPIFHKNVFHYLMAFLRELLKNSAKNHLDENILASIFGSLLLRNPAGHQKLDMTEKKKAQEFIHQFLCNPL
log2 fold change [1]: 0.02
log2 fold change [2]: -0.06
log2 fold change [3]: -0.071
log2 fold change [4]: 0.007
log2 fold change (Nexturastat A): 0.096
log2 fold change (vemurafenib): -0.006
log2 fold change [5]: -0.004
log2 fold change [6]: 0.062
log2 fold change (givinostat): 0.105
log2 fold change (barasertib): 0.069

LMNB1 (UniProt P20700)
log2 fold change [1]: -0.019
log2 fold change [2]: 0.027
log2 fold change [3]: -0.046
log2 fold change [4]: -0.012
log2 fold change (Nexturastat A): -0.045
log2 fold change (vemurafenib): 0.1
log2 fold change [5]: 0.065
log2 fold change [6]: -0.029
log2 fold change (givinostat): 0.002
log2 fold change (barasertib): 0.021

LBR (UniProt Q14739)
log2 fold change [1]: 0.045
log2 fold change [2]: -0.035
log2 fold change [3]: -0.002
log2 fold change [4]: 0.045
log2 fold change (Nexturastat A): -0.108
log2 fold change (vemurafenib): 0.063
log2 fold change [5]: 0.05
log2 fold change [6]: -0.009
log2 fold change (givinostat): 0.125
log2 fold change (barasertib): 0.024

MED8 isoform 2 (UniProt Q96G25)
Sequence of UniProt Q96G25 (Q96G25 whole entry, looked up): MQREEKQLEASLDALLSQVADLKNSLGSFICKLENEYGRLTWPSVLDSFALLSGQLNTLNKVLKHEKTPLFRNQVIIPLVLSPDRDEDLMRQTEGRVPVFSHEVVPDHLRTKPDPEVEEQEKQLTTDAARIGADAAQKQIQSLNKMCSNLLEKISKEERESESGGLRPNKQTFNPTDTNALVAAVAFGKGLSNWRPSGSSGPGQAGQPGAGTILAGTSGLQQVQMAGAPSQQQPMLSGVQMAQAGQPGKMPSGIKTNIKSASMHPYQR
log2 fold change [1]: -0.085
log2 fold change [2]: 0.038
log2 fold change [3]: -0.03
log2 fold change [4]: 0.089
log2 fold change (Nexturastat A): 0.045
log2 fold change (vemurafenib): 0.36 (active)
log2 fold change [5]: -0.027
log2 fold change [6]: 0.081
log2 fold change (givinostat): -0.038
log2 fold change (barasertib): -0.059

MAPK14 isoform 2 (UniProt Q16539)
log2 fold change [1]: 1.9 (active)
log2 fold change [2]: 0.649
log2 fold change [3]: 0.024
log2 fold change [4]: 0.036
log2 fold change (Nexturastat A): 0.064
log2 fold change (vemurafenib): 0.095
log2 fold change [5]: 0.219
log2 fold change [6]: 0.026
log2 fold change (givinostat): 0.107
log2 fold change (barasertib): -0.005

INPP1 (UniProt P49441)
Sequence of UniProt P49441 (P49441 whole entry, looked up): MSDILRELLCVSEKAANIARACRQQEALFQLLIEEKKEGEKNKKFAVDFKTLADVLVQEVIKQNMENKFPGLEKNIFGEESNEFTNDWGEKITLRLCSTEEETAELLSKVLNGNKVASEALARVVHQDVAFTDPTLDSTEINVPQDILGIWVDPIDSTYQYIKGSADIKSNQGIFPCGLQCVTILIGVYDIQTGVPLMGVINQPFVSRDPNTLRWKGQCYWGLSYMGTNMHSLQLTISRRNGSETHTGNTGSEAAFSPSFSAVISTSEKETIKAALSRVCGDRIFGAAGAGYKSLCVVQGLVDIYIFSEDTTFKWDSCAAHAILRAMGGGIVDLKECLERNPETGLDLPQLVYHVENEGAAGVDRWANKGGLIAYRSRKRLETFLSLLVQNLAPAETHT
log2 fold change [1]: 0.039
log2 fold change [2]: 0.016
log2 fold change [3]: 0.054
log2 fold change [4]: 0.052
log2 fold change (Nexturastat A): 0.061
log2 fold change (vemurafenib): 0.031
log2 fold change [5]: -0.071
log2 fold change [6]: 0.079
log2 fold change (givinostat): -0.032
log2 fold change (barasertib): -0.03

MEAK7 (UniProt Q6P9B6)
log2 fold change [1]: 0.081
log2 fold change [2]: 0.053
log2 fold change [3]: -0.005
log2 fold change [4]: 0.015
log2 fold change (Nexturastat A): -0.006
log2 fold change (vemurafenib): 0.012
log2 fold change [5]: 0.067
log2 fold change [6]: -0.055
log2 fold change (givinostat): 0.085
log2 fold change (barasertib): 0.025
